Measured values as given in PubChem BioAssay AID1159580 (chemical genetic matrix, 2015).
Where “and” joins values, the source holds several entries; their conditions need not be identical. Equal values may be shown once. Hit rate of the full screen: of about 5,500 compounds, about 2,000 (36%) were called active. Inconclusive results (about 18%) are left out. No stated cut-off is given here; in the data, active means normalized growth mostly below about 0.91 (no sharp cut-off); inconclusive means no clear call, values can overlap the other calls; inactive means mostly above about 0.92. The list shows a part of the results. Some structures have more than one record in an assay (separate samples or runs), and their calls can disagree.

Assay: chemical genetic growth profiling, strain panel (AID 1159580);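 further: tested at 20 µM; growth read once vehicle control cultures reached saturation at 30 °C; 1 = growth at the plate median or of vehicle wells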
Conditions: S. cerevisiae deletion strains, growth OD
[1] = locus YAL013W, strain DEP1, stronger effect = lower value
[2] = locus YBR229C, strain ROT2, stronger effect = lower value
[3] = locus YCL061C, strain MRC1, stronger effect = lower value
[4] = locus YDL101C, strain DUN1, stronger effect = lower value
[5] = locus YDR150W, strain NUM1, stronger effect = lower value
[6] = locus YEL061C, strain CIN8, stronger effect = lower value
[7] = locus YGR078C, strain PAC10, stronger effect = lower value
[8] = locus YHR030C, strain SLT2, stronger effect = lower value
[9] = locus YHR087W, strain rtc3, stronger effect = lower value
[10] = locus YJR075W, strain HOC1, stronger effect = lower value
[11] = locus YKL190W, strain CNB1, stronger effect = lower value
[12] = locus YLR039C, strain RIC1, stronger effect = lower value
[13] = locus YLR058C, strain SHM2 (second series), stronger effect = lower value
[14] = locus YLR085C, strain ARP6, stronger effect = lower value
[15] = locus YLR262C, strain YPT6, stronger effect = lower value
[16] = locus YML094W, strain GIM5, stronger effect = lower value
[17] = locus YMR219W, strain ESC1, stronger effect = lower value
[18] = locus YMR263W, strain SAP30, stronger effect = lower value
[19] = locus YMR307W, strain GAS1, stronger effect = lower value
[20] = locus YNL153C, strain GIM3, stronger effect = lower value
[21] = locus YNL298W, strain CLA4 (second series), stronger effect = lower value
[22] = locus YNL322C, strain KRE1, stronger effect = lower value
[23] = locus YNR030W, strain Alg12, stronger effect = lower value
[24] = locus YPL055C, strain LGE1, stronger effect = lower value
[25] = locus YPL241C, strain CIN2, stronger effect = lower value
[26] = locus YPR135W, strain CTF4, stronger effect = lower value
[27] = locus YGR229C, strain SMI1, stronger effect = lower value
[28] = locus YAL040C, strain CLN3, stronger effect = lower value
[29] = locus YCL061C, strain MRC1 (second series), stronger effect = lower value
[30] = locus YDR363W, strain ESC2, stronger effect = lower value
[31] = locus YER002W, strain NOP16, stronger effect = lower value
[32] = locus YNL175C, strain NOP13, stronger effect = lower value
[33] = locus YNL197C, strain WHI3, stronger effect = lower value
[34] = locus YNL224C, strain SQS1, stronger effect = lower value
[35] = locus YOR083W, strain WHI5 (second series), stronger effect = lower value

Measured: normalized growth

COc1ccc(OC)c(S(=O)(=O)NCc2c(F)cccc2Cl)c1
inactive: [1] 0.994 | [2] 1.01 | [3] 1.01 | [4] 1.02 | [5] 0.985 | [6] 1.04 | [7] 1.02 | [8] 1.02 | [9] 1 | [10] 1.01 | [11] 1.01 | [12] 0.928 | [13] 1.02 | [14] 1.02 | [15] 0.893 | [16] 0.992 | [17] 1.01 | [18] 1.01 | [19] 1.09 | [20] 0.993 | [21] 1.02 | [22] 1.01 | [23] 1.02 | locus YOL006C, strain TOP1, stronger effect = lower value 0.98 | [24] 1.02 | [25] 1.01 | [26] 1.01

O=S(=O)(c1cc(Br)c(Br)s1)N1CCCCC1
inactive: [1] 1.01 | [2] 0.993 | [3] 0.967 | [4] 0.963 | locus YDL134C, strain PPH21, stronger effect = lower value 1.02 | [5] 1.01 | [6] 1.01 | [7] 1.01 | [27] 0.984 | [8] 1.14 | [9] 1.03 | locus YJR043C, strain POL32, stronger effect = lower value 0.964 | [10] 1.01 | [11] 1.02 | [12] 0.942 | [13] 1.01 | [14] 1.02 | [15] 0.991 | [16] 1 | [17] 1 | [18] 1 | [20] 0.955 | [21] 1.02 | [22] 1.02 | [23] 1.03 | [24] 0.946 | [25] 1 | [26] 1.04

C[C@](N)(Cc1ccc(O)cc1)C(=O)O
inactive: locus YAL021C, strain ccr4, stronger effect = lower value 1 | locus YAL026C, strain drs2, stronger effect = lower value 0.999 | locus YAL030W, strain snc1, stronger effect = lower value 0.998 | locus YBL061C, strain skt5, stronger effect = lower value 0.993 | locus YBR009C, strain hhf1, stronger effect = lower value 0.993 | locus YBR023C, strain chs3, stronger effect = lower value 0.996 | locus YBR171W, strain sec66, stronger effect = lower value 0.998 | locus YBR231C, strain swc5, stronger effect = lower value 1 | locus YBR279W, strain paf1, stronger effect = lower value 1 | locus YCL011C, strain gbp2, stronger effect = lower value 1 | locus YCL016C, strain dcc1, stronger effect = lower value 0.986 | [3] 1 | locus YCL069W, strain vba3, stronger effect = lower value 0.997 | locus YCR088W, strain abp1, stronger effect = lower value 0.99 | locus YDL005C, strain med2, stronger effect = lower value 0.989 | locus YDL040C, strain nat1, stronger effect = lower value 0.991 | locus YDR001C, strain nth1, stronger effect = lower value 0.986 | locus YDR069C, strain doa4, stronger effect = lower value 1 | locus YDR137W, strain rgp1, stronger effect = lower value 0.991 | locus YDR159W, strain sac3, stronger effect = lower value 0.991 | locus YDR195W, strain ref2 0.971 | locus YDR297W, strain sur2, stronger effect = lower value 0.996 | locus YDR334W, strain swr1, stronger effect = lower value 0.997 | locus YDR335W, strain msn5, stronger effect = lower value 0.995 | locus YDR392W, strain spt3, stronger effect = lower value 0.923 | locus YEL003W, strain gim4, stronger effect = lower value 1 | locus YEL037C, strain rad23, stronger effect = lower value 0.999 | locus YEL061C, strain CIN8 (second series), stronger effect = lower value 0.992 | locus YER015W, strain faa2, stronger effect = lower value 1 | locus YER016W, strain bim1, stronger effect = lower value 0.993 | locus YER111C, strain swi4, stronger effect = lower value 1 | locus YER155C, strain BEM2 (second series), stronger effect = lower value 0.983 | locus YFR010W, strain ubp6, stronger effect = lower value 1 | locus YGL167C, strain pmr1, stronger effect = lower value 0.994 | locus YGL173C, strain kem1, stronger effect = lower value 1.01 | locus YGL227W, strain vid30, stronger effect = lower value 0.992 | locus YGL240W, strain doc1, stronger effect = lower value 1.01 | locus YGL253W, strain hxk2, stronger effect = lower value 0.999 | locus YHR013C, strain ard1, stronger effect = lower value 0.954 | locus YHR027C, strain rpn1, stronger effect = lower value 0.997 | [8] 1.03 | locus YHR079C, strain IRE1, stronger effect = lower value 1.04 | locus YHR142W, strain chs7, stronger effect = lower value 1.01 | locus YJL092W, strain hpr5, stronger effect = lower value 0.998 | locus YJL095W, strain BCK1 (second series), stronger effect = lower value 0.997 | locus YJL095W, strain BCK1, stronger effect = lower value 1.05 | locus YJL115W, strain asf1, stronger effect = lower value 0.99 | locus YJL129C, strain trk1, stronger effect = lower value 1.01 | locus YJL154C, strain vps35, stronger effect = lower value 1 | locus YJL164C, strain tpk1, stronger effect = lower value 0.999 | locus YJL166W, strain qcr8, stronger effect = lower value 1 | locus YJL187C, strain SWE1, stronger effect = lower value 0.999 | locus YJR066W, strain TOR1, stronger effect = lower value 1.01 | locus YKL160W, strain elf1, stronger effect = lower value 1.01 | locus YKR026C, strain gcn3, stronger effect = lower value 0.98 | locus YKR091W, strain srl3, stronger effect = lower value 0.992 | locus YLL001W, strain dnm1, stronger effect = lower value 1.01 | locus YLL026W, stronger effect = lower value 0.996 | locus YLL041C, strain sdh2, stronger effect = lower value 0.997 | locus YLR027C, strain aat2, stronger effect = lower value 1 | locus YLR113W, strain HOG1, stronger effect = lower value 1.01 | locus YLR221C, strain rsa3, stronger effect = lower value 0.997 | locus YLR258W, strain gsy2, stronger effect = lower value 0.993 | locus YLR262C, strain YPT6 (second series), stronger effect = lower value 1.01 | locus YLR320W, strain mms22, stronger effect = lower value 1.01 | locus YLR342W, strain FKS1, stronger effect = lower value 0.998 | locus YLR357W, strain rsc2, stronger effect = lower value 0.982 | locus YLR370C, strain arc18, stronger effect = lower value 1 | locus YLR384C, strain iki3, stronger effect = lower value 0.994 | locus YML120C, strain ndi1, stronger effect = lower value 1.03 | locus YMR058W, strain fet3, stronger effect = lower value 1 | locus YMR125W, strain sto1, stronger effect = lower value 0.995 | locus YMR129W, stronger effect = lower value 0.986 | locus YMR205C, strain PFK2, stronger effect = lower value 0.984 | locus YMR231W, strain pep5, stronger effect = lower value 0.999 | locus YNL071W, strain lat1, stronger effect = lower value 1.01 | locus YNL183C, strain NPR1, stronger effect = lower value 1.02 | locus YNL209W, strain ssb2, stronger effect = lower value 1.01 | locus YNL248C, strain rpa49, stronger effect = lower value 1.02 | locus YNL322C, strain KRE1 (second series), stronger effect = lower value 0.986 | locus YNR049C, strain mso1, stronger effect = lower value 0.989 | locus YOR001W, strain rrp6, stronger effect = lower value 1 | locus YOR070C, strain gyp1, stronger effect = lower value 0.988 | locus YOR080W, strain dia2, stronger effect = lower value 0.99 | locus YOR083W, strain WHI5, stronger effect = lower value 1.01 | locus YOR106W, strain vam3, stronger effect = lower value 1 | locus YOR231W, strain MKK1, stronger effect = lower value 1.05 | locus YOR265W, strain rbl2, stronger effect = lower value 0.999 | locus YOR270C, strain vph1, stronger effect = lower value 1.01 | locus YOR290C, strain snf2, stronger effect = lower value 0.926 | locus YPL051W, strain arl3, stronger effect = lower value 1.01 | locus YPL078C, strain atp4, stronger effect = lower value 1.01 | locus YPL106C, strain sse1, stronger effect = lower value 0.993 | locus YPL240C, strain hsp82, stronger effect = lower value 1.01 | locus YPL256C, strain CLN2, stronger effect = lower value 1.05

C[C@@](Cc1ccc(O)c(O)c1)(NN)C(=O)O
inactive: [28] 1.01 | [29] 1 | [30] 1.02 | [31] 1.06 | [19] 0.997 | [32] 1.04 | [33] 0.993 | [34] 1.02 | [35] 0.978

CC(N)(Cc1ccc(O)c(O)c1)C(=O)O (stereo not drawn)
inactive: [1] 0.956 | [28] 0.961 and 1 | [30] 1.02 and 1.01 | [31] 1.01 | [7] 1.01 and 0.992 | [27] 0.862 | [10] 0.984 and 0.975 | [18] 1.01 | [20] 0.971 | [32] 1.01 and 1 | [33] 1.01 | [34] 1.01 | [22] 1.02 and 1.01 | [35] 1.01 and 0.993 | [24] 0.943
0.914 (active) and 0.963 (inactive): [29]

CC(N)(Cc1ccc(O)cc1)C(=O)O (stereo not drawn)
inactive: [1] 1.03 | [28] 0.969 and 1.01 | [29] 0.991 and 1.01 | [5] 1 | [30] 1 and 1.03 | [31] 0.984 and 1 | [7] 1.02 | [27] 1.03 | [10] 1.02 | [18] 1.01 | locus YNL128W, strain TEP1, stronger effect = lower value 0.984 | [20] 0.998 and 1.02 | [32] 0.97 and 1.01 | [33] 0.975 and 0.984 | [34] 1.01 and 1 | [22] 1.03 | [35] 0.974 and 1 | [24] 1.01 and 1.02
